Assay [1] can be described thus: NCI Yeast Anticancer Drug Screen. Data for the rad50 strain (AID 155).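 Note: 0% = growth of vehicle-only cultures of the same strain.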 The note with it: S. cerevisiae rad50 strain growth inhibition; at 50.0 µM; active compounds read high. An outline of the steps:
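DNA repair mutant yeast, compound exposure, growth read-out; inhibition is taken relative to vehicle.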

The nature of assay [2]: NCI Yeast Anticancer Drug Screen. Data for the mec2-1 strain (AID 157). The settings on record: S. cerevisiae mec2-1 strain, at 50.0 µM, active compounds read high. An outline of the steps:
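Vehicle-treated cultures served as reference for growth inhibition of compound-exposed mec2-1 yeast.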

Assay [3] in a line: NCI Yeast Anticancer Drug Screen. Data for the sgs1 mgt1 strain (AID 161).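 Note: 0% = growth of cultures given vehicle only.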 The settings on record: S. cerevisiae sgs1 mgt1 strain, at 50.0 µM, active compounds read high. Summed up:
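Test agents were incubated with a DNA-repair-mutant yeast strain. Growth was then read and compared against vehicle-treated controls.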

Assay [4] can be described thus: NCI Yeast Anticancer Drug Screen. Data for the cln2 rad14 strain (AID 165).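 Note: 0% = growth equal to vehicle treated cultures.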 The settings on record: S. cerevisiae cln2 rad14 strain, at 50.0 µM, active compounds read high. An outline of the steps: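 Each compound was tested on cln2 rad14 yeast. Inhibition of growth was calculated against vehicle-exposed controls.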
Assay [5] in a line: NCI Yeast Anticancer Drug Screen. Data for the bub3 strain (AID 167). The note with it: S. cerevisiae bub3 mutant strain, at 50.0 µM, active compounds read high. An outline of the steps:
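In this screen, a yeast mutant lacking normal mitotic checkpoint function is challenged with compound. Relative growth versus vehicle gives the inhibition value.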

A short description of assay [6]: NCI Yeast Anticancer Drug Screen. Data for the mlh1 rad18 strain (AID 175). The settings on record: S. cerevisiae mlh1 rad18 strain growth inhibition; at 50.0 µM; active compounds read high. Summed up:
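Vehicle-treated cultures served as the reference for growth inhibition in a yeast strain carrying DNA damage repair alterations exposed to each compound.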

About 79,000 compounds went through this panel and 15% of them were active in at least one assay; those are over-represented in the sample as a whole. Unmarked numbers belong to inactive results. Calls of active or inactive are those of the source. Cut-off read from the data, not from the text of the source: active = growth inhibition above about 70%; inactive = the rest.

As to `COc1ccc2c3c([nH]c2c1[N+](=O)[O-])C(C)N(C)CC3` (stereo not given), the growth inhibition is -0.1% in assay [1]; 7.5% in assay [2]; 21.1% in assay [3]; 25.3% in assay [4]; 0.8% in assay [5]; 33.2% in assay [6].
As for `Cc1ccc(NC(=O)COc2ccccc2)c(C)c1`, the growth inhibition was 4.35% in assay [1]; 19.9% in assay [2]; 15.9% in assay [3]; -4.25% in assay [4]; 28.3% in assay [5]; 28.4% in assay [6].
As for `O=c1[nH]c2cc(Cl)ccc2nc1/C=C(\O)c1ccc([N+](=O)[O-])cc1`, the growth inhibition was 25.6% in assay [1]; 21.8% in assay [2]; 37.4% in assay [3]; 7.85% in assay [4]; 6.55% in assay [5]; 54% in assay [6].
Take `O=S(=O)(c1ccccc1)N1N=C2c3ccccc3CCC[C@H]2C1c1ccccc1` (stereo not given in full): the growth inhibition in assay [1] is 51.1%; in assay [2], -16.4%; in assay [3], -12.7%; in assay [4], -49.7%; in assay [5] it was 4.85%; in assay [6], 4.85%.
For the compound `O=c1[nH]c(=O)c2ncn(-c3ccc([N+](=O)[O-])cn3)c2[nH]1`, the growth inhibition in assay [1] was 20.8%; in assay [2], 7.3%; in assay [3], 9.95%; in assay [4], 5.4%; in assay [5] it was 8.6%; in assay [6] it was -27.6%.
`CCN(CC)CCCCCOC(=O)c1ccccc1`: the growth inhibition is 23.2% in assay [1]; 28.2% in assay [2]; 48.5% in assay [3]; 40% in assay [4]; 43.4% in assay [5]; 18.6% in assay [6].
`CCCCCC/C=C/C(N)=O`: the growth inhibition in assay [1] is 5.75%; in assay [2] it was 5.6%; in assay [3] it was -7.8%; in assay [4] it was 12.1%; in assay [5], -20.2%; in assay [6] it was 8.35%.
As to `CC(C)Oc1cc2c(cc1O)CC[C@@H]1[C@@H]2CC[C@]2(C)[C@@H](O)CC[C@@H]12`, the growth inhibition in assay [1] was 45.9%; in assay [2] it was 8.2%; in assay [3] it was 63.7%; in assay [4], 33%; in assay [5], 56.9%; in assay [6], 44.1%.
On to `O=Cc1c(CO)cc(O)c(O)c1O`, for which the growth inhibition in assay [1] was -12.4%; in assay [2] it was -0.1%; in assay [3], 16.1%; in assay [4], -30.6%; in assay [5], 2.9%; in assay [6] it was 6.55%.
`CC(CO)C1C[C@H](O)[C@@]2(C)CC(=O)C=C(CO)[C@@H]2C1` (stereo not given in full): the growth inhibition in assay [1] was 35%; in assay [2], 22.6%; in assay [3] it was -3.55%; in assay [4], 25.9%; in assay [5], -7.15%; in assay [6], -46%.
Consider `O=C(Nc1ccc(CCc2ccc(NC(=O)C34CC5CC(CC(C5)C3)C4)cc2)cc1)C12CC3CC(CC(C3)C1)C2`, for which the growth inhibition was -9.65% in assay [1]; -6.55% in assay [2]; 13.8% in assay [3]; -0.45% in assay [4]; -0.25% in assay [5]; 2.55% in assay [6].
As to `CC(=O)OC1C/C(C)=C/CCC(C)/C=C/C2(C)CCC(C(C)(C)O)C12` (stereo not given), the growth inhibition is 1.7% in assay [1]; -10.3% in assay [2]; 11.9% in assay [3]; 2.5% in assay [4]; 14.1% in assay [5]; 17.6% in assay [6].
Turning to `O=C(O)/C=C/Sc1ccc(Cl)cc1`, the growth inhibition in assay [1] was 76% (active); in assay [2], 32.5%; in assay [3] it was 79.3% (active); in assay [4], 59.9%; in assay [5], 78% (active); in assay [6], 78.4% (active).
For `Cn1c(=O)n(C2OC(CO)C(O)C2O)c2ncnc(N)c21` (stereo not given), the growth inhibition is 8.9% in assay [1]; 0.55% in assay [2]; -5.8% in assay [3]; -43.1% in assay [4]; -2.9% in assay [5]; 4.65% in assay [6].
As for `N#Cc1n[nH]n(C2CCCCC2)c1=O`, the growth inhibition in assay [1] is -29.4%; in assay [2] it was -12.8%; in assay [3], -13.3%; in assay [4], -0.3%; in assay [5], -20.1%; in assay [6], -14.2%.
Turning to `O=C(O)C12CCCC(CCC1)C2`, the growth inhibition in assay [1] is -2.2%; in assay [2] it was 1.05%; in assay [3], -3.8%; in assay [4], -4.35%; in assay [5], -0.2%; in assay [6], -0.55%.
As to `O=C(NC(=O)c1cc2cc(Br)cc(Br)c2oc1=O)Oc1ccccc1`, the growth inhibition in assay [1] was 24.9%; in assay [2], 19.4%; in assay [3], 14.1%; in assay [4], 25.4%; in assay [5] it was -2.55%; in assay [6], 13.1%.
Take `Clc1ccc(C2=NON(c3ncccn3)C3N=CC=CN23)cc1` (stereo not given): the growth inhibition in assay [1] is 9.7%; in assay [2], -20.8%; in assay [3] it was 0.55%; in assay [4] it was -6.75%; in assay [5], 0.05%; in assay [6], 19%.
`N#C/C(=C\c1ccccc1)c1cccc(Cl)c1`: the growth inhibition in assay [1] was -32.2%; in assay [2] it was -5.8%; in assay [3], -13.3%; in assay [4] it was -97.1%; in assay [5] it was 13.8%; in assay [6], -12.7%.
Turning to `N#CCCn1[nH]c(=O)c(Cl)c(Cl)c1=O`, the growth inhibition in assay [1] is 6.95%; in assay [2] it was 4.6%; in assay [3], -3.9%; in assay [4], -6.8%; in assay [5], 4.15%; in assay [6], -3.3%.

The values above are taken from PubChem BioAssay (NCI).
